We go through 40 molecules from PubChem BioAssay (Tox21).

The structures appear in SMILES notation. Where “and” joins values, the source holds several entries; their conditions need not be identical. Identical values can stand only once. Inconclusive results are not listed. Calls of active or inactive are those of the source. Calls follow the shape of the full dose curve.
% is scaled to controls: 0 for no effect and ±100 for the full control effect; potency is read from the fitted curve at half-maximal effect.

Sequence of Thyrotropin receptor (Homo sapiens) (P16473 whole entry, looked up): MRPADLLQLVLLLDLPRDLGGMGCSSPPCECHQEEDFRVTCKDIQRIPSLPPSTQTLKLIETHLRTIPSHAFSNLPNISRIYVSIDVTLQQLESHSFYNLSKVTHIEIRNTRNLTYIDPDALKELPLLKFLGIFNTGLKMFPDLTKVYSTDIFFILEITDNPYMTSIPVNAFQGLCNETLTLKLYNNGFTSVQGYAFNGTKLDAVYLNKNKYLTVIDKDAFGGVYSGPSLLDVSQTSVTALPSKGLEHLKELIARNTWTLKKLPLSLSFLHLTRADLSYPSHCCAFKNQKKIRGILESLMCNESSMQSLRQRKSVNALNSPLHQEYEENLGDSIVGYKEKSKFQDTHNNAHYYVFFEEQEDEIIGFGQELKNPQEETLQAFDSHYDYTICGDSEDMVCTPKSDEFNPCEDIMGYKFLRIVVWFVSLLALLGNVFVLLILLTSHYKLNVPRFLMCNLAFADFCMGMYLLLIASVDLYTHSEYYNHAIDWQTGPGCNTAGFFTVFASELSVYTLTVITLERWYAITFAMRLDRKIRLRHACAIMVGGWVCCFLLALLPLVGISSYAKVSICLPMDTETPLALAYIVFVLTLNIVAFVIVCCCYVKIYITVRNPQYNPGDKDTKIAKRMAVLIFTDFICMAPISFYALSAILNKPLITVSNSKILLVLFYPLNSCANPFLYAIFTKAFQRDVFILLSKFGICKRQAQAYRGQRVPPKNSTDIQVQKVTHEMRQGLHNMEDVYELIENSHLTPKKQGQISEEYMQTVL

This assay addresses Thyrotropin receptor (Homo sapiens) (UniProt P16473). In words: qHTS assay to identify small molecule agonists of the thyroid stimulating hormone receptor (TSHR) signaling pathway (AID 1224843). Also: nearly all actives have a fitted effect of over 45% in size. The settings on record: TSHR-HEK293 cells, cAMP HTRF, agonist mode, 30 min; series mostly up to 92.4 µM; activation: at the top concentration. The source says: National Center for Advancing Translational Sciences [NCATS]
NIH Chemical Genomics Center [NCGC]
U.S. Environmental Protection Agency [EPA]
National Institutes of Environmental Health Sciences [NIEHS]
National Toxicology Program [NTP]
U.S. Food and Drug Administration [FDA]
TSHR is the receptor for thyrotropin (thyroid stimulating hormone or TSH), a member of the glycoprotein hormone family. TSH is released by the anterior pituitary gland and is the main regulator of thyroid gland growth and development. Upon binding circulating thyrotropin, a G-protein signal cascade activates adenylyl cyclase and […] cAMP concentration is increased. cAMP is a key second messenger involved extensively in cellular signal transduction pathways associated with the majority of G-protein coupled receptors (GPCRs). The activation of these GPCRs by neurotransmitters, lipids, nucleotides, peptides and hormones results in the activation or the inhibition of plasma membrane-bound adenylate cyclase through heterotrimeric G-proteins. A cell-based TSHR assay was used to screen the Tox21 10K library for compounds that can modulate TSHR in agonist mode.
Tox21 Assay Protocol Summary:
TSHR-Hek293 cells were dispensed at 800 cells/4uL/well in 1536-well white plates using a Multidrop dispenser. […] The plates were incubated at room temperature for 30 min. 2.5 ul/well of cAMP-d2 and 2.5ul/well of anti-cAMP-cryptate was added respectively into the assay plates using a Flying Reagent Dispenser. After 1 hr incubation at room temperature, the fluorescence intensity in the plates was measured using an Envision plate reader. Each test compound was measured at 15 concentrations and in triplicates.
(In general: In qHTS, concentration-response curves come from the screen itself.)
For `ClC(Cl)C(Cl)(Cl)Cl`, the “activation” value was 9.18% (inactive).

Consider `O=C(O)CCCCCCNC1c2ccccc2CCc2ccccc21`, for which the “activation” value was -2.76% [at 42.5 µM] (inactive).

In the case of `Cc1c([N+](=O)[O-])cc2c(c1[N+](=O)[O-])C(C)(C)CC2(C)C`, the Potency was 48.6 µM (active). Consider `Oc1ccc2[nH]cc(CCCCN3CC=C(c4ccccc4)CC3)c2c1`, for which the “activation” value was -2.73% [at 42.5 µM] (inactive). Take `c1cc[n+]2c(c1)-c1cccc[n+]1CC2`: the “activation” value is -4.3% [at 42.5 µM] (inactive). As for `N#CC(C#N)=NNc1cccc(Cl)c1`, the “activation” value is -19.4% (inactive). Turning to `CCC1COC(Cn2cncn2)(c2ccc(Cl)cc2Cl)O1` (stereo not given), the “activation” value was 6.89% (inactive).

With `COC(=O)c1cc(Oc2ccc(Cl)cc2Cl)ccc1[N+](=O)[O-]`, the “activation” value is -8.42% (inactive). Take `O=C(N[C@H]1N=C(c2ccccc2F)c2cccc3c2N(CC3)C1=O)c1cc2ccccc2[nH]1`: the “activation” value was 1.67% [at 42.5 µM] (inactive). For `CC1CN1` (stereo not given), the “activation” value is -0.407% (inactive). `ClC1=C(Cl)[C@]2(Cl)[C@H]3[C@H]([C@@H]4C=C[C@H]3C4)[C@@]1(Cl)C2(Cl)Cl`: the Potency is 19.3 µM (active) and 13.7 µM (active). `CCN(CC)C(=S)S`: the Potency entry is “inactive”. As for `O=C(NC(=O)c1ccccc1Cl)Nc1ccc(OC(F)(F)F)cc1`, the “activation” value was -0.377% (inactive). Take `COC(=O)c1ccccc1S(=O)(=O)NC(=O)Nc1nc(C)nc(OC)n1`: the “activation” value is 8.96% (inactive). On the same count and under the same terms, the same measure for `CCN(CC)CCc1c[nH]c2ccccc12`: -2.58% (inactive); for `Oc1cccc(Cl)c1Cl`: -8.49% (inactive); for `CCCCCON=O`: 7.09% (inactive). Take `CCCCc1ccccc1`: the “activation” value was 6.79% (inactive). Regarding `Clc1c(Cl)c(Cl)c(Cl)c(Cl)c1Cl`, the activation was -17.5% [at 8.39 µM] (inactive). Consider `COc1ccc2[nH]cc(CCN(C(C)C)C(C)C)c2c1`, for which the “activation” value is -13.6% (inactive).

Turning to `Nc1nc(N)nc(Cl)n1`, the “activation” value is -20.7% (inactive). Regarding `CC(C)N(C(=O)CCl)c1ccccc1`, the Potency entry was “inactive”.

Turning to `O=c1c2ccccc2c(=O)c2c1cc(Cl)c1[nH]c3c([nH]c12)c(Cl)cc1c(=O)c2ccccc2c(=O)c13`, the “activation” value is 3.52% (inactive). In the case of `O=S(=O)(O)F`, the “activation” value was -7.87% (inactive). As to `CC(Cc1ccc(O)cc1)NCC(O)c1cc(O)cc(O)c1` (stereo not given), the Potency is 0.841 µM (active). As to `COc1ccc2c(c1OC)C(=O)O[C@@H]2[C@H]1c2cc3c(cc2CCN1C)OCO3`, the “activation” value is -2.87% (inactive).

`CCN(CC)CCN1C(=O)CN=C(c2ccccc2F)c2cc(Cl)ccc21`: the “activation” value is -1.6% [at 42.5 µM] (inactive).

Consider `CCC(OC(C)=O)C(CC(C)NC)(c1ccccc1)c1ccccc1` (stereo not given), for which the “activation” value is -14.4% (inactive). On to `CN=C=O`, for which the “activation” value was -9.02% (inactive).

For the molecule `[O]=[Cr](=[O])([OH])[O][Cr](=[O])(=[O])[OH]`, the “activation” value is 2.99% (inactive).

Take `c1ccc(N=NNc2ccccc2)cc1`: the Potency entry is “inactive”. Take `C[N+]1(C)[C@@H]2CC[C@H]1CC(OC(=O)C(CO)c1ccccc1)C2` (stereo not given in full): the “activation” value was -9.35% [at 42.5 µM] (inactive).

Regarding `CCCN`, the “activation” value is -8.86% (inactive). Still for that read-out and setting: in the case of `CCC[CH2][Sn]([CH2]CCC)([O]C(C)=O)[O]C(C)=O` it was -13% (inactive); in that of `O=C(Cl)c1ccccc1F`, 3.05% (inactive). With `CC(=O)C(Cl)C(=O)N(C)C` (stereo not given), the “activation” value was 14.3% (inactive). Still for that read-out and setting: the same measure for `COC(=O)N(OC)c1ccccc1COc1ccn(-c2ccc(Cl)cc2)n1`: 29.4% (inactive). In the case of `O=Cc1ccccc1`, the “activation” value is 18.5% (inactive). Consider `N#Cc1ccc(N(CC(N)=O)CC(F)(F)F)cc1C(F)(F)F`, for which the “activation” value was 0.758% (inactive).

For the molecule `CCOP(=O)(OCC)Oc1cc(C)nc(C(C)C)n1`, the “activation” value was -1.11% (inactive).
